Measurements published in PubChem BioAssay (NCI).
About 83,000 compounds went through this panel and 20% of them were active in at least one assay; those are over-represented in the sample as a whole.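 Percent growth is the endpoint: 0 to 100 indicates growth inhibition (40 means 60% inhibition), 0 means no net growth, and negative values indicate cell death.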 Active and inactive are the calls of the source. The calls were made as follows: active = growth percent below 10; inactive = the rest.

Columns and labels:
Assay in all cases: NCI-60 one-dose screen, 48 h (100 = growth as untreated, 0 = no growth, -100 = all killed)
Settings in all cases: 10 µM unless noted
SK-MEL-2 melanoma = system: SK-MEL-2 melanoma
EKVX NSCLC = system: EKVX NSCLC
SN12C renal = system: SN12C renal
UO-31 renal = system: UO-31 renal
TK-10 renal = system: TK-10 renal
ACHN renal = system: ACHN renal
A498 renal = system: A498 renal
CCRF-CEM leukemia = system: CCRF-CEM leukemia
MOLT-4 leukemia = system: MOLT-4 leukemia
SR leukemia = system: SR leukemia
RPMI-8226 leukemia = system: RPMI-8226 leukemia
OVCAR-8 ovarian = system: OVCAR-8 ovarian
OVCAR-5 ovarian = system: OVCAR-5 ovarian
OVCAR-4 ovarian = system: OVCAR-4 ovarian
SK-OV-3 ovarian = system: SK-OV-3 ovarian
IGROV1 ovarian = system: IGROV1 ovarian
HS 578T breast = system: HS 578T breast
NCI/ADR-RES ovarian = system: NCI/ADR-RES ovarian
CAKI-1 renal = system: CAKI-1 renal
OVCAR-3 ovarian = system: OVCAR-3 ovarian

Measured: growth

CCOC(=O)Nc1ccc2c(ccn2C(=O)c2cccc(F)c2)c1
inactive: SK-MEL-2 melanoma 32% | EKVX NSCLC 44.1% | SN12C renal 48.7% | UO-31 renal 49.9% | TK-10 renal 59.9% | ACHN renal 53.4% | CCRF-CEM leukemia 16.7% | MOLT-4 leukemia 30.2% | SR leukemia 16.8% | RPMI-8226 leukemia 24.6% | OVCAR-8 ovarian 43.9% | OVCAR-5 ovarian 60.5% | OVCAR-4 ovarian 68.8% | SK-OV-3 ovarian 55.3% | IGROV1 ovarian 45.4% | HS 578T breast 39.1% | NCI/ADR-RES ovarian 19.8%
active: A498 renal -6.19%

O=C(/C=C/c1ccccc1Cl)Nc1ncc(Cc2cc(Cl)ccc2Cl)s1
inactive: SK-MEL-2 melanoma 30.4% | EKVX NSCLC 37.6% | SN12C renal 34.1% | UO-31 renal 48.2% | TK-10 renal 61.2% | ACHN renal 31.3% | CAKI-1 renal 36.6% | CCRF-CEM leukemia 14% | SR leukemia 14.3% | RPMI-8226 leukemia 19.7% | OVCAR-8 ovarian 36.9% | OVCAR-5 ovarian 56% | OVCAR-4 ovarian 53.8% | SK-OV-3 ovarian 43.7% | IGROV1 ovarian 19.4% | NCI/ADR-RES ovarian 17.9%
active: A498 renal -16.6% | HS 578T breast 5.7%

O=C(CCCCCCN1CC(=O)N2[C@@H](c3ccc(Cl)s3)c3[nH]c4ccccc4c3C[C@H]2C1=O)NO
active: IGROV1 ovarian -20.6%
inactive: SK-MEL-2 melanoma 59.9% | EKVX NSCLC 49.1% | SN12C renal 72.7% | UO-31 renal 57.8% | TK-10 renal 43.4% | ACHN renal 66.8% | CAKI-1 renal 48.8% | A498 renal 72.8% | CCRF-CEM leukemia 16.7% | SR leukemia 14.7% | RPMI-8226 leukemia 17% | OVCAR-8 ovarian 38.5% | OVCAR-5 ovarian 39.3% | OVCAR-4 ovarian 64.6% | SK-OV-3 ovarian 78.7% | HS 578T breast 65.5% | NCI/ADR-RES ovarian 98.5%

CC1CC(=O)C2=C(C1)Nc1ccc(Br)cc1CC2c1c[nH]c2ccc(Br)cc12 (centres undefined)
inactive: SK-MEL-2 melanoma 37.3% | EKVX NSCLC 41.2% | SN12C renal 53.6% | UO-31 renal 50.9% | TK-10 renal 79.4% | ACHN renal 48.6% | A498 renal 19.7% | CCRF-CEM leukemia 29.7% | MOLT-4 leukemia 35.8% | SR leukemia 29.7% | RPMI-8226 leukemia 42.8% | OVCAR-8 ovarian 66.2% | OVCAR-5 ovarian 82% | OVCAR-4 ovarian 74.4% | SK-OV-3 ovarian 77.3% | IGROV1 ovarian 32.9% | OVCAR-3 ovarian 42.1% | HS 578T breast 58% | NCI/ADR-RES ovarian 26.6%

O=C(CCCCCCN1CC(=O)N2[C@@H](C3CC3)c3[nH]c4ccccc4c3C[C@H]2C1=O)NO
inactive: SK-MEL-2 melanoma 76.5% | EKVX NSCLC 85.7% | SN12C renal 79% | UO-31 renal 70.1% | TK-10 renal 79.2% | ACHN renal 67.6% | A498 renal 98.8% | CCRF-CEM leukemia 19.9% | MOLT-4 leukemia 16% | SR leukemia 36.5% | RPMI-8226 leukemia 56.2% | OVCAR-8 ovarian 37.5% | OVCAR-5 ovarian 71.8% | OVCAR-4 ovarian 97.6% | SK-OV-3 ovarian 102% | IGROV1 ovarian 89.2% | HS 578T breast 62% | NCI/ADR-RES ovarian 75.7%

O=C1Nc2cc(Cl)ccc2/C1=C\c1ccc(OCc2ccccc2)cc1
inactive: SK-MEL-2 melanoma 111% | EKVX NSCLC 100% | SN12C renal 96% | UO-31 renal 76.2% | TK-10 renal 154% | ACHN renal 94.8% | A498 renal 93% | CCRF-CEM leukemia 102% | MOLT-4 leukemia 99.1% | SR leukemia 105% | RPMI-8226 leukemia 107% | OVCAR-8 ovarian 100% | OVCAR-5 ovarian 101% | OVCAR-4 ovarian 96.3% | SK-OV-3 ovarian 103% | IGROV1 ovarian 91.6% | HS 578T breast 96.7% | NCI/ADR-RES ovarian 104%

CN1CCN(Cc2ccc(NC(=O)c3cncc(C#Cc4cnc5ccc(OCC6COC6)nn45)c3)cc2C(F)(F)F)CC1
active: SK-MEL-2 melanoma -78.4% | EKVX NSCLC -71.6% | SN12C renal -30.6% | UO-31 renal -92.3% | TK-10 renal -82.2% | ACHN renal -96.5% | A498 renal -93.7% | CCRF-CEM leukemia -8.07% | MOLT-4 leukemia 1.49% | SR leukemia -22.7% | RPMI-8226 leukemia -24.4% | OVCAR-8 ovarian -54.5% | OVCAR-5 ovarian -75.1% | OVCAR-4 ovarian -69.9% | SK-OV-3 ovarian -22.6% | IGROV1 ovarian -39% | HS 578T breast -37.3% | NCI/ADR-RES ovarian -34.4%

Cc1ccccc1NC(=O)Nc1nc2ccc([N+](=O)[O-])cc2s1
inactive: EKVX NSCLC 10.3% | TK-10 renal 12.2% | CCRF-CEM leukemia 16.2% | MOLT-4 leukemia 12.5% | OVCAR-5 ovarian 16.9% | IGROV1 ovarian 22.6% | OVCAR-3 ovarian 10.1% | HS 578T breast 24.1%
active: SK-MEL-2 melanoma -9.75% | SN12C renal 6.76% | UO-31 renal 9.02% | ACHN renal 3.8% | A498 renal -24.7% | SR leukemia 6.41% | RPMI-8226 leukemia 5.55% | OVCAR-8 ovarian 9.56% | OVCAR-4 ovarian 3.62% | SK-OV-3 ovarian -19.4% | NCI/ADR-RES ovarian 6.24%

C=CCSC1=NC2C(N(CC)C(=O)N2CC)N1/N=C/C=C/c1ccccc1OC (centres undefined)
inactive: SK-MEL-2 melanoma 98.7% | EKVX NSCLC 83.7% | SN12C renal 97.5% | UO-31 renal 68.3% | TK-10 renal 122% | ACHN renal 74.7% | A498 renal 55.1% | CCRF-CEM leukemia 63.5% | MOLT-4 leukemia 70.6% | SR leukemia 16.9% | RPMI-8226 leukemia 53.7% | OVCAR-8 ovarian 83.5% | OVCAR-5 ovarian 105% | OVCAR-4 ovarian 79.9% | SK-OV-3 ovarian 99.8% | IGROV1 ovarian 69% | OVCAR-3 ovarian 54.6% | HS 578T breast 82.4% | NCI/ADR-RES ovarian 53.3%

CCCCCCNC(=O)Oc1ccc(/C(=C(/C)c2ccc(OC)cc2)c2ccc(OCCN3CCCCCC3)cc2)cc1
active: UO-31 renal 6.69% | MOLT-4 leukemia 9.66% | SR leukemia -6.81% | RPMI-8226 leukemia -2.43% | HS 578T breast 9.93%
inactive: SK-MEL-2 melanoma 74.5% | EKVX NSCLC 54.8% | SN12C renal 14.5% | TK-10 renal 92.1% | ACHN renal 47.7% | A498 renal 64.2% | CCRF-CEM leukemia 12.4% | OVCAR-8 ovarian 41.8% | OVCAR-5 ovarian 61.1% | OVCAR-4 ovarian 47.1% | SK-OV-3 ovarian 66.1% | IGROV1 ovarian 47% | NCI/ADR-RES ovarian 48.2%

C#Cc1nc(/C=C\CCCCCCC(=O)NO)cs1
active: UO-31 renal -76.2% | CCRF-CEM leukemia -40.5% | MOLT-4 leukemia -24.6% | SR leukemia -19.7% | RPMI-8226 leukemia -1.07% | IGROV1 ovarian -68.2%
inactive: SK-MEL-2 melanoma 92.1% | EKVX NSCLC 82.9% | SN12C renal 80.9% | TK-10 renal 42% | ACHN renal 11.3% | A498 renal 34.2% | OVCAR-8 ovarian 40.9% | OVCAR-5 ovarian 45.7% | OVCAR-4 ovarian 69.9% | SK-OV-3 ovarian 91.6% | HS 578T breast 64.9% | NCI/ADR-RES ovarian 13.1%

Cc1nc(N)sc1-c1csc(Nc2ccc(C(F)(F)F)cc2)n1
inactive: EKVX NSCLC 27% | SN12C renal 29.2% | UO-31 renal 21.1% | TK-10 renal 35% | ACHN renal 13% | A498 renal 82.4% | CCRF-CEM leukemia 21.3% | MOLT-4 leukemia 18.3% | SR leukemia 18.9% | RPMI-8226 leukemia 26.6% | OVCAR-8 ovarian 49.4% | OVCAR-5 ovarian 32.2% | OVCAR-4 ovarian 42.7% | SK-OV-3 ovarian 65.5% | IGROV1 ovarian 18.9% | OVCAR-3 ovarian 20.8% | HS 578T breast 32.4% | NCI/ADR-RES ovarian 27.3%
active: SK-MEL-2 melanoma 8.77%

Brc1cc(-c2cc(-c3ccc4c(c3)OCCO4)[nH]n2)cs1
inactive: SK-MEL-2 melanoma 62.7% | EKVX NSCLC 62.4% | SN12C renal 65% | UO-31 renal 54.6% | TK-10 renal 138% | ACHN renal 56% | A498 renal 48.6% | CCRF-CEM leukemia 23.4% | MOLT-4 leukemia 27.8% | SR leukemia 14.2% | RPMI-8226 leukemia 29.9% | OVCAR-8 ovarian 51.8% | OVCAR-5 ovarian 75.8% | OVCAR-4 ovarian 83.5% | SK-OV-3 ovarian 62.5% | IGROV1 ovarian 50.8% | HS 578T breast 61.1% | NCI/ADR-RES ovarian 17.4%

O=C(Nc1ccccc1)Nc1nc2ccc([N+](=O)[O-])cc2[nH]1
inactive: SK-MEL-2 melanoma 53.9% | EKVX NSCLC 43.6% | SN12C renal 62.7% | UO-31 renal 44.2% | TK-10 renal 39.1% | ACHN renal 37.6% | A498 renal 11.1% | CCRF-CEM leukemia 52.2% | MOLT-4 leukemia 55.7% | SR leukemia 70.4% | RPMI-8226 leukemia 46.1% | OVCAR-8 ovarian 66.9% | OVCAR-5 ovarian 75.2% | OVCAR-4 ovarian 23.5% | SK-OV-3 ovarian 73.4% | IGROV1 ovarian 45.9% | OVCAR-3 ovarian 38.3% | HS 578T breast 75.5% | NCI/ADR-RES ovarian 69.1%

COc1cc(C(C)=C(c2ccc(OCCN(C)C)cc2)c2ccc(OCCN(C)C)cc2)ccc1F
inactive: SK-MEL-2 melanoma 109% | EKVX NSCLC 96.1% | SN12C renal 101% | UO-31 renal 95.5% | TK-10 renal 97.8% | ACHN renal 105% | A498 renal 108% | CCRF-CEM leukemia 111% | MOLT-4 leukemia 108% | SR leukemia 99.2% | RPMI-8226 leukemia 107% | OVCAR-8 ovarian 104% | OVCAR-5 ovarian 103% | OVCAR-4 ovarian 108% | SK-OV-3 ovarian 102% | IGROV1 ovarian 105% | OVCAR-3 ovarian 109% | HS 578T breast 101% | NCI/ADR-RES ovarian 105%

NS(=O)(=O)c1ccc(Nc2nc(Nc3ccccc3)nc(N3N=C(c4ccc(Cl)cc4)CC3c3ccc(Cl)cc3)n2)cc1 (centres undefined)
active: SR leukemia 5.52%
inactive: SK-MEL-2 melanoma 65.6% | EKVX NSCLC 56.9% | SN12C renal 40.2% | UO-31 renal 48.9% | TK-10 renal 89.3% | ACHN renal 32.6% | CAKI-1 renal 42.7% | A498 renal 55.8% | CCRF-CEM leukemia 14.2% | RPMI-8226 leukemia 37.1% | OVCAR-8 ovarian 68.4% | OVCAR-5 ovarian 43.2% | OVCAR-4 ovarian 49.5% | SK-OV-3 ovarian 64.9% | IGROV1 ovarian 34.3% | HS 578T breast 78.8% | NCI/ADR-RES ovarian 62.4%
